Measurements from PubChem BioAssay AID1159580 (chemical genetic matrix, 2015).
Where “and” joins values, the source holds several entries; their conditions need not be identical. Equal values may be shown once. Screen size: about 5,500 compounds; about 2,000 (36%) were called active. Roughly 18% stayed inconclusive and do not appear here. No stated cut-off is given here; in the data, active means normalized growth mostly below about 0.91 (no sharp cut-off); inconclusive means no clear call, values can overlap the other calls; inactive means mostly above about 0.92. Some of the results follow.

Assay: chemical genetic growth profiling, strain panel (AID 1159580);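 further: tested at 20 µM; growth read once vehicle control cultures reached saturation at 30 °C; 1 = growth at the plate median or of vehicle wells; lower values mean less growth of the strain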
Details: S. cerevisiae deletion strains, growth OD

Measured: normalized growth

NC1CONC1=O (centres undefined)
inactive: locus YAL040C, strain CLN3, active compounds read low 1.01 and 0.999 | locus YCL061C, strain MRC1 (second series), active compounds read low 1 | locus YDR150W, strain NUM1, active compounds read low 1.01 | locus YDR363W, strain ESC2, active compounds read low 1.01 | locus YER002W, strain NOP16, active compounds read low 1.01 and 0.983 | locus YGR229C, strain SMI1, active compounds read low 1.01 | locus YMR307W, strain GAS1, active compounds read low 1.01 | locus YNL128W, strain TEP1, active compounds read low 1.03 | locus YNL153C, strain GIM3, active compounds read low 1.01 and 0.981 | locus YNL175C, strain NOP13, active compounds read low 1.02 | locus YNL197C, strain WHI3, active compounds read low 1.02 and 1 | locus YNL224C, strain SQS1, active compounds read low 0.993 and 0.985 | locus YOR083W, strain WHI5 (second series), active compounds read low 1.01 | locus YPL241C, strain CIN2, active compounds read low 1
